This is an account of results in PubChem BioAssay (EPA / NIEHS).

Assay [1] in a line: ATG_PBREM_CIS: Attagene CIS-FACTORIAL HepG2 Assay for human Phenobarbital-responsive Enhancer Module (PBREM) (AID 2282955). The note with it: HepG2 PBREM cis-reporter, Attagene multiplexed transcription; actives raise or lower the signal. A digest of the protocol:
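Cells were transfected with cis-element reporter units and treated for 24 h, after which RNA was extracted and reporter transcripts measured by RT-PCR and capillary electrophoresis.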

Assay [2] addresses Paired box protein Pax-6 (Homo sapiens) (UniProt P26367). Nature of the assay: ATG_Pax6_CIS: Attagene CIS-FACTORIAL HepG2 Assay for human Paired Box 6 (PAX6) (AID 2282956). The note with it: HepG2 CIS-FACTORIAL PAX6 reporter transcription, RNA readout; actives raise or lower the signal. Put shortly: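 After twenty-four hours of chemical exposure, transfected HepG2 cells are harvested for RNA. Cis-promoter reporter transcripts are amplified, fluorescently labelled and sized by capillary electrophoresis, with gain and loss of signal scored against DMSO.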

Assay [3] can be described thus: ATG_PXRE_CIS: Attagene CIS-FACTORIAL HepG2 Assay for human Pregnane X Receptor Element (PXRE) (AID 2282957). The note with it: HepG2 Attagene CIS-FACTORIAL PXRE reporter, mRNA; actives raise or lower the signal. A digest of the protocol:
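HepG2 cells transiently transfected with cis-element-driven multiplexed reporter units; after 24 h chemical exposure, reporter mRNA measured by RT-PCR, 6-FAM labelling, HpaI digestion and capillary electrophoresis. Bidirectional fitting relative to DMSO.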

Assay [4] in a line: ATG_PPRE_CIS: Attagene CIS-FACTORIAL HepG2 Assay for human Peroxisome Proliferator-activated Response Element (PPRE) (AID 2282958). The note with it: HepG2 PPRE cis-element reporter, Attagene transcription factor profiling; actives raise or lower the signal. A digest of the protocol: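 In this cell-based multiplex, a PPRE cis element drives a reporter sequence in transiently transfected HepG2 cells. Following 24 h treatment, labeled cDNA amplicons are sized and quantified by capillary electrophoresis, with DMSO defining baseline.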

Assay [5] is described as follows: ATG_RORE_CIS: Attagene CIS-FACTORIAL HepG2 Assay for human RAR-related Orphan Receptor Element (RORE) (AID 2282959). The note with it: HepG2 Attagene cis-factorial RORE reporter, mRNA; actives raise or lower the signal. Put shortly: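 Endogenous factor activity at a cis response element is read as reporter transcript levels in HepG2 cells, 24 h post-dose. Transcripts are quantified by RT-PCR with capillary electrophoresis, and data fitted in both directions against DMSO.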

Assay [6] in a line: ATG_Sox_CIS: Attagene CIS-FACTORIAL HepG2 Assay for human SRY-box transcription factor (SOX) (AID 2282960). The note with it: HepG2 Attagene cis-factorial SOX reporter, mRNA; actives raise or lower the signal. Put shortly: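 Measures mRNA induction of a SOX1-associated reporter in HepG2 after 24 h dosing. Fluorescently labelled RT-PCR fragments are separated by capillary electrophoresis, and gain or loss relative to DMSO control is fitted.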

Assay [7] concerns the target Transcription factor Sp1 (Homo sapiens) (UniProt P08047). Briefly: ATG_Sp1_CIS: Attagene CIS-FACTORIAL HepG2 Assay for human Specificity Protein 1 (Sp1) (AID 2282961). The note with it: HepG2 Sp1 cis-reporter transcription, actives raise or lower the signal. A digest of the protocol:
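Cells: HepG2, transiently transfected with cis-regulated multiplexed reporters. Exposure: 24 h. Detection: reporter transcripts amplified, fluorescently labeled, restriction-digested and sized by capillary electrophoresis. Analysis: bidirectional fit relative to DMSO.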

A short description of assay [8]: ATG_SREBP_CIS: Attagene CIS-FACTORIAL HepG2 Assay for human Sterol Regulatory Element Binding (SREBP) (AID 2282962). The note with it: HepG2 Attagene cis-factorial SREBP reporter, mRNA; actives raise or lower the signal. A digest of the protocol:
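Twenty-four hours after chemical dosing of transfected HepG2 cultures, reporter RNA was converted to cDNA, amplified, end-labelled with 6-FAM and resolved by capillary electrophoresis. Responses were fitted relative to DMSO.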

Assay [9] concerns the target Signal transducer and activator of transcription 3 (Homo sapiens) (UniProt P40763). Nature of the assay: ATG_STAT3_CIS: Attagene CIS-FACTORIAL HepG2 Assay for human Signal Transducer and Activator of Transcription 3 (STAT3) (AID 2282963). The note with it: HepG2, Attagene cis-factorial STAT3 reporter transcription; actives raise or lower the signal. Put shortly: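 Endogenous STAT3-responsive cis-element activity was read in transiently transfected HepG2 cells after 24 h treatment. Reporter transcripts were quantified via RT-PCR and capillary electrophoresis, with DMSO as negative control and bidirectional curve fitting.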

A short description of assay [10]: ATG_TA_CIS: Attagene CIS-FACTORIAL HepG2 Assay for human TA Basal Promoter (AID 2282964). The note with it: HepG2 Attagene CIS-factorial TA basal promoter reporter; actives raise or lower the signal. A digest of the protocol:
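Read-out: fluorescent reporter-transcript fragments resolved by capillary electrophoresis after RT-PCR and HpaI digestion. Source: HepG2 cells carrying transiently transfected multi-reporter cis constructs, treated 24 h. Endpoint fitted bidirectionally relative to DMSO.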

Assay [11] can be described thus: ATG_TCF_b_cat_CIS: Attagene CIS-FACTORIAL HepG2 Assay for human T-Cell-Factor with beta-catenin (TCF/b-cat) (AID 2282965). The note with it: HepG2 TCF/beta-catenin cis-reporter transcription, actives raise or lower the signal. A digest of the protocol: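 Endogenous transcription factor activity is captured through cis-promoter reporter constructs transiently introduced into human HepG2 liver cells. Induced reporter mRNA is measured after 24 h and fitted bidirectionally relative to DMSO.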

A short description of assay [12]: ATG_TAL_CIS: Attagene CIS-FACTORIAL HepG2 Assay for human TAL Basal Promoter (AID 2282966).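 Also: background control endpoint measuring basal TAL promoter reporter mRNA not a specific factor.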 The note with it: HepG2 Attagene cis-factorial TAL promoter reporter; actives raise or lower the signal. A digest of the protocol:
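HepG2 cells transiently transfected with multiplexed cis-promoter reporter units, dosed 24 h. Reporter mRNA quantified by RT-PCR, 6-FAM labelling, HpaI digestion and capillary electrophoresis; TAL basal promoter serves as background control, fitted bidirectionally versus DMSO.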

Assay [13] is described as follows: ATG_VDRE_CIS: Attagene CIS-FACTORIAL HepG2 Assay for human Vitamin D Receptor Element (VDRE) (AID 2282968). The note with it: HepG2 VDRE cis-reporter transcription, actives raise or lower the signal. Put shortly: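 Reporter mRNA induction, quantified by capillary electrophoresis of fluorescently labelled RT-PCR products, was read 24 h after dosing HepG2 cells carrying transiently transfected cis-regulated reporter units; gain or loss relative to DMSO.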

Assay [14] deals with Estrogen receptor (Homo sapiens) (UniProt P03372). Briefly: ATG_ERa_TRANS: Attagene TRANS-FACTORIAL HepG2 Assay for human Estrogen Receptor alpha (ERa) (AID 2282970; active = hit-call score of the fitted dose curve at least 0.9, where 1 is the maximum). The note with it: HepG2 Attagene TRANS ERa GAL4 reporter, mRNA. A digest of the protocol: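 HepG2 cells transiently transfected with multiplexed GAL4-UAS reporter units read out chimeric NR-Gal4 activity. After 24 h compound exposure, reporter mRNA was quantified by RT-PCR, 6-FAM labeling, HpaI digestion and capillary electrophoresis, relative to DMSO.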

The target of assay [15] is X-box-binding protein 1 (Homo sapiens) (UniProt P17861). Nature of the assay: ATG_Xbp1_CIS: Attagene CIS-FACTORIAL HepG2 Assay for human X-box Binding Protein 1 (XBP1) (AID 2282972). The note with it: HepG2 XBP1 cis-element reporter, Attagene multiplex; actives raise or lower the signal. Put shortly: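 After a 24-hour chemical exposure of HepG2 cells carrying cis-regulated reporters, reporter mRNA levels are assessed. Quantification uses RT-PCR, 6-FAM labelling and capillary electrophoresis. Gain- or loss-of-signal is fitted against DMSO.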

Assay [16] is described as follows: ATG_M_19_TRANS: Attagene TRANS-FACTORIAL HepG2 Assay for M19 Transcription Factor (Internal Marker) (AID 2282974; active = hit-call score of the fitted dose curve at least 0.9, where 1 is the maximum). The note with it: HepG2 Attagene TRANS-FACTORIAL M19 internal marker reporter. A digest of the protocol:
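Reporter mRNA induction was measured in transfected HepG2 cells 24 h after dosing. Endpoint fitted upward relative to DMSO and serves as a background control within the multiplexed TRANS panel.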

Assay [17] is described as follows: ATG_GAL4_TRANS: Attagene TRANS-FACTORIAL HepG2 Assay for GAL4 (Internal Marker) (AID 2282976; active = hit-call score of the fitted dose curve at least 0.9, where 1 is the maximum). The note with it: HepG2 Attagene TRANS GAL4 internal marker reporter. Put shortly: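 Background-control readout: GAL4-UAS reporter transcript in transiently transfected HepG2 cells after 24 h compound exposure. Measured by RT-PCR, 6-FAM primer extension, HpaI digest and capillary electrophoresis; gain-of-signal fit versus DMSO.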

Assay [18] in a line: ATG_TGFb_CIS: Attagene CIS-FACTORIAL HepG2 Assay for human Transforming Growth Factor (TGF) (AID 2282967). The note with it: HepG2 Attagene CIS TGFb reporter, mRNA transcription; actives raise or lower the signal. Put shortly:
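Transient MRTU transfection of HepG2 (FuGene 6). Dose 24 h. TriZol RNA, oligo(dT) RT, PCR, 6-FAM primer extension, HpaI cut, CE. Bidirectional fit, DMSO = baseline.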

Assay [19] has as its target Nuclear receptor subfamily 1 group I member 3 (Homo sapiens) (UniProt Q14994). Briefly: ATG_CAR_TRANS: Attagene TRANS-FACTORIAL HepG2 Assay for human Constitutive Androstane Receptor (CAR) (AID 2282969; active = hit-call score of the fitted dose curve at least 0.9, where 1 is the maximum;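 also: activators raise reporter mRNA above DMSO so AC50 marks induction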). The note with it: HepG2 Attagene TRANS-FACTORIAL CAR reporter. Put shortly: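 Readout is reporter mRNA induction, quantified by fluorescent primer extension and capillary electrophoresis after RT-PCR. Cells were HepG2 transiently carrying chimeric NR-Gal4 constructs with GAL4-UAS reporters, treated for 24 h; activity scored upward from DMSO.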

The target of assay [20] is Steroid hormone receptor ERR1 (Homo sapiens) (UniProt P11474). Nature of the assay: ATG_ERRa_TRANS: Attagene TRANS-FACTORIAL HepG2 Assay for human Estrogen-Related Receptor alpha (ERRa) (AID 2282971; active = hit-call score of the fitted dose curve at least 0.9, where 1 is the maximum). The note with it: HepG2 Attagene TRANS reporter, ERRa transactivation. Put shortly: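 HepG2 cells transiently transfected with GAL4-UAS reporter units and chimeric NR-Gal4 constructs; after 24 hour compound incubation, reporter mRNA quantified by RT-PCR, fluorescent labelling and capillary electrophoresis, gain of signal versus DMSO.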

“And” between values parts separate entries of the source, which are not always exact repeats. Identical values can stand only once. Records with an inconclusive call do not appear. More than one record can exist for a structure, and the calls need not agree. The source made the active and inactive calls. The calls were made as follows, unless noted: active = hit-call score of the fitted dose curve at least 0.9, where 1 is the maximum; inactive = score below 0.9.

Sequence of Estrogen receptor (Homo sapiens) (P03372 whole entry, looked up, the tested form may be a part): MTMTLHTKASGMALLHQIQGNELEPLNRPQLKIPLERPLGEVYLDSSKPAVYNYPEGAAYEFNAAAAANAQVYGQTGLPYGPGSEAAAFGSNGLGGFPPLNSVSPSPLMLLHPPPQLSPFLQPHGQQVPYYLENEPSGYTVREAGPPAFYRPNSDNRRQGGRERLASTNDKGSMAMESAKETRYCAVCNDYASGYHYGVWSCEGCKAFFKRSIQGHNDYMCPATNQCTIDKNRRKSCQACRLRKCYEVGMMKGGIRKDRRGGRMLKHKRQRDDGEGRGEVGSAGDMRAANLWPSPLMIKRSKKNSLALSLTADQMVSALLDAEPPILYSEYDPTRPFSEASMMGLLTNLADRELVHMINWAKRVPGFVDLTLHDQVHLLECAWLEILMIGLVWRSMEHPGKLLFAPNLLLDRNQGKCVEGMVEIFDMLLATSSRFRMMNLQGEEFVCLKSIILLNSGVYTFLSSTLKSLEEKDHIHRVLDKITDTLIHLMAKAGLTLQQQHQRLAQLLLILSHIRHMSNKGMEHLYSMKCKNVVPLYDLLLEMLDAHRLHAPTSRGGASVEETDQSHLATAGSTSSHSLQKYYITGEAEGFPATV
Sequence of Paired box protein Pax-6 (Homo sapiens) (P26367 whole entry, looked up): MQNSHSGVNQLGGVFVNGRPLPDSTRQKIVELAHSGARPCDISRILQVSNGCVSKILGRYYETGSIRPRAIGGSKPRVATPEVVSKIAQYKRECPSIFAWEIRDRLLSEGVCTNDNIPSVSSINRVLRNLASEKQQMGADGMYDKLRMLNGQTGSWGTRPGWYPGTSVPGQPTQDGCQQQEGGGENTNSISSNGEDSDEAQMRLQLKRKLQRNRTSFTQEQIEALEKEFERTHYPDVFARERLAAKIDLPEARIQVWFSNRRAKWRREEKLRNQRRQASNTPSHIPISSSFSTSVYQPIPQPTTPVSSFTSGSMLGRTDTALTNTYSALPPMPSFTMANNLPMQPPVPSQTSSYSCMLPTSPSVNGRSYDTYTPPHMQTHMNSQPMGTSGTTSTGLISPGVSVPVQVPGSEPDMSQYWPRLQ
Sequence of X-box-binding protein 1 (Homo sapiens) (P17861 whole entry, looked up): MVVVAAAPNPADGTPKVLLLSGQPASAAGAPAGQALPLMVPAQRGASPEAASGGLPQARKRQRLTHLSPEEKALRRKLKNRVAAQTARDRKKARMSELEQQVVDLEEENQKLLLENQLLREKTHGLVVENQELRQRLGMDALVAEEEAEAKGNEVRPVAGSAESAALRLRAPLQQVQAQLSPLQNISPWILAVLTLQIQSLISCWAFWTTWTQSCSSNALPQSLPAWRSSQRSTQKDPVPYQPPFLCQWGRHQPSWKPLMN
Sequence of Transcription factor Sp1 (Homo sapiens) (P08047 whole entry, looked up): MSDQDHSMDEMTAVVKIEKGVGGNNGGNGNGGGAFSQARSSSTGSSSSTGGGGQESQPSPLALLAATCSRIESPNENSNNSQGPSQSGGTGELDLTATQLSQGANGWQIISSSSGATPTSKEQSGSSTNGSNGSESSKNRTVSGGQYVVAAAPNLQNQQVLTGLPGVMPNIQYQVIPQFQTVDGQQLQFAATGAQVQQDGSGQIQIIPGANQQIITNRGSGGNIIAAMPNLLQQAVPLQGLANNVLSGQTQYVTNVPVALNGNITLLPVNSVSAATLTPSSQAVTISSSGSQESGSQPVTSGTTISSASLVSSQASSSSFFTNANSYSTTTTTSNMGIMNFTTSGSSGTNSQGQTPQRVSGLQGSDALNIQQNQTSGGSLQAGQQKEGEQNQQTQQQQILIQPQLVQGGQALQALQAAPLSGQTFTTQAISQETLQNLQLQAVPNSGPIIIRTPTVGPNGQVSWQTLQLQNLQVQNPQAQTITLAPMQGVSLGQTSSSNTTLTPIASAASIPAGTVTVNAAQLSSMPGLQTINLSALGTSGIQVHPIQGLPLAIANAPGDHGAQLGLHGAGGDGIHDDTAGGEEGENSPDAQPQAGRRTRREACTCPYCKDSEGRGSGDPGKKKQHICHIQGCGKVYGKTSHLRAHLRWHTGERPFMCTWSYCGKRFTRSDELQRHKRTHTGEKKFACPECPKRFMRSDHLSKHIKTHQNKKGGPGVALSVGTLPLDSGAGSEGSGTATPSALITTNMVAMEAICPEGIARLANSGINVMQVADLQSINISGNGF
Sequence of Signal transducer and activator of transcription 3 (Homo sapiens) (P40763 whole entry, looked up): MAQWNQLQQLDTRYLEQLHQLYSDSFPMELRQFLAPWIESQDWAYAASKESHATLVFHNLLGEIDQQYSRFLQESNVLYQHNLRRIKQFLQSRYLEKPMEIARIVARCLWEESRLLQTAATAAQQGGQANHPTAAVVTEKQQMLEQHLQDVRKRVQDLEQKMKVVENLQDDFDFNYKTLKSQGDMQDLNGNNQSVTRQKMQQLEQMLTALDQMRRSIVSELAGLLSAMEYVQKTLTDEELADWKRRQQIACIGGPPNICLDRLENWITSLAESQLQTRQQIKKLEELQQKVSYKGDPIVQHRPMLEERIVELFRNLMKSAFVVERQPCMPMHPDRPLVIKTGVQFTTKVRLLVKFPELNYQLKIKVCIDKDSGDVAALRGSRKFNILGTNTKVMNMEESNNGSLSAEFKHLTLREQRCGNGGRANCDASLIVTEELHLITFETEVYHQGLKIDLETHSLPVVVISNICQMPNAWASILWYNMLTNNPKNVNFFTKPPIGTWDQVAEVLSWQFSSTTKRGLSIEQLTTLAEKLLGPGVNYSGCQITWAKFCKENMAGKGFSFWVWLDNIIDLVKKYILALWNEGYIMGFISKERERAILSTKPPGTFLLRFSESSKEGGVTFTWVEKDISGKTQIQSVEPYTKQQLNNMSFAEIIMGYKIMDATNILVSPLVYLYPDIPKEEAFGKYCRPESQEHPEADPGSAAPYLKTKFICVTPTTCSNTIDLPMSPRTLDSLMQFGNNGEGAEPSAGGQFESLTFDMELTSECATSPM
Sequence of Nuclear receptor subfamily 1 group I member 3 (Homo sapiens) (Q14994 whole entry, looked up, the tested form may be a part): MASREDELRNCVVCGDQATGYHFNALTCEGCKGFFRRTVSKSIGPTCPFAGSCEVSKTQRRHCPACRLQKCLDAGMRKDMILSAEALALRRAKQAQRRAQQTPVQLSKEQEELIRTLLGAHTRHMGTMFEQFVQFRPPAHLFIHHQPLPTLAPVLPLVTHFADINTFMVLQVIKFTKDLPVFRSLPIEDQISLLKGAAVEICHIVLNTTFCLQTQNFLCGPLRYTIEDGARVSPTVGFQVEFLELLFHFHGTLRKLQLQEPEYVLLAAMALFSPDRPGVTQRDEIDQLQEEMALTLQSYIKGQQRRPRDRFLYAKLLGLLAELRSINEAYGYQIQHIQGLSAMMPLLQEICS
Sequence of Steroid hormone receptor ERR1 (Homo sapiens) (P11474 whole entry, looked up, the tested form may be a part): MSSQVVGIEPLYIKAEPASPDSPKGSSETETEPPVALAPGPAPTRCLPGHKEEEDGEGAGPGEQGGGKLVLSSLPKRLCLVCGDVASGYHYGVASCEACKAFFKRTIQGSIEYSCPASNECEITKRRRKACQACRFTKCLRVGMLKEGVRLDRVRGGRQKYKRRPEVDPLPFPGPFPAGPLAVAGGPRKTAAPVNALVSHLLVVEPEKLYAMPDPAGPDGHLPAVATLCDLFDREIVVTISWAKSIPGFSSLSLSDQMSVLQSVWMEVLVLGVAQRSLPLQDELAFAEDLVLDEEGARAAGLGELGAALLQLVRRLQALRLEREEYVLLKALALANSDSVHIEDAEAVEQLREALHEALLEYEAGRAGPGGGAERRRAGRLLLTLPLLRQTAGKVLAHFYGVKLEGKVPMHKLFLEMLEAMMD

Usually AC50 stands for the concentration giving half of the maximal activity seen. With `CC(C)COC(=O)c1ccccc1O`, the outcome in assay [1], in assay [2], in assay [4], in [5], in [6] and in assay [7] was inactive. Moreover, the result in assay [8], in [9], in assay [10], in assay [11], in [12] and in [13] was inactive. Moreover, the outcome in assay [14], in assay [15], in assay [16] and in [17] was inactive. In addition, the concentration at half-maximal activity (AC50) in assay [3] is 44.8 µM (active).
`CCCCCCCCSCc1cc(C)c(O)c(CSCCCCCCCC)c1`: the result in assay [1], in assay [2], in assay [4], in assay [5], in [6] and in assay [7] was inactive. Moreover, the call in [8], in assay [9], in assay [10], in assay [11], in assay [12] and in assay [18] was inactive. Further, the outcome in assay [13], in assay [14], in assay [15] and in [17] was inactive. Besides, the AC50 in assay [3] was 19.8 µM (active).
As to `CN(C)CCC=C1c2ccccc2CCc2ccccc21`, the outcome in [1], in assay [2], in assay [4], in assay [5], in assay [6] and in [8] was inactive. Also, the molecule was classed as inactive in assay [9], in assay [10], in assay [12], in assay [18], in assay [19] and in [14]. In addition, the result in assay [16] was inactive. Further, the half-maximal activity concentration (AC50) was 13.2 µM (active) in assay [3]; 45.3 µM (active) in assay [7]; 22.1 µM (active) in assay [11]; 23.7 µM (active) in assay [13]; 40 µM (active) in assay [15].
`C[C@]12CC[C@@H]3c4ccc(O)cc4CC[C@H]3[C@@H]1CC[C@@H]2O`: the result in assay [1], in assay [2], in assay [3], in assay [4], in [5] and in assay [6] was inactive. The outcome in [8], in [9], in assay [10], in assay [11], in assay [12] and in [18] was inactive. Moreover, the result in [13], in [19], in [20], in assay [15], in [16] and in [17] was inactive. Moreover, the AC50 is 5.88 µM (active) [middle of 4 runs] in assay [3]; 27 µM (active) in assay [4]; 26.5 µM (active) and 25.8 µM (active) in [8]; 8.99 µM (active) and 4.21 µM (active) in [13].
